From PubChem BioAssay (Tox21)
Several values for one entry are separate records, joined by “and”; a condition that tells them apart may be missing. Equal entries are not always repeated. Records with an inconclusive call do not appear. A call without a number means that no potency is given here. More than one record can exist for a structure, and the calls need not agree. Activity calls are given as the source filed them. Calls follow the shape of the dose curve; as a rule, active = well fitted cell-killing curve with a large enough effect in the repeat runs; inconclusive = weak or mixed curves, or effect the other way; inactive = no such curve, though single readings can be large or run the other way.

assay: qHTS assay for small molecule activators of the heat shock response signaling pathway - cell viability counter screen (AID 743209); details: HSE-bla HeLa viability, CellTiter-Glo luminescence, 5 h; series mostly up to 62.6 µM; also: nearly all actives have a fitted effect of over 50% in size
Text: U.S. Tox21 Program National Center for Advancing Translational Sciences [NCATS] NIH Chemical Genomics Center [NCGC] U.S. Environmental Protection Agency [EPA] National Institutes of Environmental Health Sciences [NIEHS] National Toxicology Program [NTP] U.S. Food and Drug Administration [FDA] Tox21 Assay Overview: Various chemicals, environmental and physiological stress conditions may lead to the activation of heat shock response/ unfolded protein response (HSR/UPR). There are three heat shock transcription factors (HSFs) (HSF-1, -2, and -4) mediating transcriptional regulation of the human HSR. To identify the compounds that activate HSR signaling, HSE-bla HeLa cell line (Invitrogen, Carlsbad, CA, USA) containing a beta-lactamase reporter gene under the control of the heat shock response elements was used to screen Tox21 10K compound library. The cytotoxicity of the Tox21 compound library against the HSE-bla HeLa cell line was tested in parallel by measuring the cell viability using CellTiter-Glo assay (Promega, Madison, WI) in the same wells.
Tox21 Assay Protocol Summary: The CellSensor HSE-bla HeLa cells (Invitrogen, Carlsbad, CA, USA) were dispensed at 1500 cells/6uL/well into 1536-well black wall/clear bottom plates using a Multidrop combi (Thermo Fisher Scientific, Waltham, MA) dispenser. After the assay plates were incubated at 37 C and 5% CO2 overnight, 23 nL of compounds dissolved in DMSO, positive controls or DMSO only was transferred to the assay plate by a Pintool station (Kalypsys, San Diego, CA). The plates were incubated at 37 C for 5 h. After 1 uL of LiveBLAzerTM B/G FRET substrate was added using a Flying Reagent Dispenser (FRD, Beckman Coulter, Indianapolis, IN, USA), the plates were incubated at room temperature for 2.5 h, and fluorescence intensity was measured by an Envision plate reader (PerkinElmer, Shelton, CT). For cell viability readout that measures cytotoxicity, 3 ul/well of CellTiter-Glo reagent was added into the assay plates using a FRD. After 30 min incubation at room temperature, the luminescence intensity in the plates was measured using a ViewLux (PerkinElmer) plate reader.
Potency is read from the fitted curve at half-maximal effect.

| SMILES | Potency |
| --- | --- |
| O=Cc1ccccc1C=O | inactive |
| CN(Cc1cnc2nc(N)nc(N)c2n1)c1ccc(C(=O)N[C@@H](CCC(=O)O)C(=O)O)cc1 | inactive |
| CCCCCCCCCCC(CO)CCCCCCCC (stereo not given) | inactive |
| Nc1ccc2c(c1)C(=O)c1ccccc1C2=O | inactive |
| Cc1ccc(N)c([N+](=O)[O-])c1 | inactive |
| COC(=O)c1ccc(C)cc1 | inactive |
| Cc1ccc2c(c1)C(=O)OC2=O | inactive |
| O=C(O)c1ccc(O)cc1 | inactive |
| CC/C(=C(/CC)c1ccc(O)cc1)c1ccc(O)cc1 | inactive |
| ClC/C=C/CCl | inactive |
| CCCCCCC(C)O (stereo not given) | inactive |
| Nc1ccc(N)c(Cl)c1 | inactive |
| CN(C)/N=N/c1nc[nH]c1C(N)=O | inactive |
| CCC(=O)O[C@H]1[C@H](O[C@@H]2[C@@H](C)[C@H](O[C@H]3C[C@@](C)(OC)[C@@H](O)[C@H](C)O3)[C@@H](C)C(=O)O[C@H](CC)[C@@](C)(O)[C@H](O)[C@@H](C)C(=O)[C@H](C)C[C@@]2(C)O)O[C@H](C)C[C@@H]1N(C)C | inactive |
| CC(=O)Nc1ccc2c(c1)Cc1cc(NC(C)=O)ccc1-2 | inactive |
| CC(=O)OC(C)C | inactive |
| CC(C)=CCO | inactive |
| O=C(O)c1cc(=O)[nH]c(=O)[nH]1 | inactive |
| O=C1OC2(c3ccccc31)c1cc(I)c(O)c(I)c1Oc1c2cc(I)c(O)c1I | inactive |
| O=C(CCCN1CCC(O)(c2ccc(Cl)cc2)CC1)c1ccc(F)cc1 | inactive |

| SMILES | Potency |
| --- | --- |
| Cc1ccc(S(=O)(=O)NCl)cc1 | inactive |
| COC(=O)C(C)Oc1ccc(Oc2ncc(C(F)(F)F)cc2Cl)cc1 (stereo not given) | inactive |
| COC(=O)CC(=O)OC | inactive |
| Oc1ccc(C(c2ccc(O)cc2)C(Cl)(Cl)Cl)cc1 | inactive |
| OC[C@@H](O)[C@@H](O[C@@H]1O[C@H](CO)[C@H](O)[C@H](O)[C@H]1O)[C@H](O)[C@@H](O)CO | inactive |
| c1ccc2ncccc2c1 | inactive |
| CCC(Cc1c(I)cc(I)c(N)c1I)C(=O)O (stereo not given) | inactive |
| C1COCCN1 | inactive |
| CCCCCCCCCCCCCO | inactive |
| Nc1ccc(O)c(N)c1 | inactive |
| CCOC(=O)C(C)Oc1ccc(Oc2cnc3cc(Cl)ccc3n2)cc1 (stereo not given) | inactive |
| Cc1ccc(C(C)(C)C)c(O)c1 | inactive |
| [Na+] | inactive |
| Cc1ccc(S(=O)(=O)O)cc1C | inactive |
| c1ccc2cc3ccccc3cc2c1 | inactive |
| CC/C=C\C/C=C\C/C=C\CCCCCCCC(=O)O | inactive |
| c1ccc2c(c1)[nH]c1ccccc12 | inactive |
| COc1ccc(C(=O)c2ccccc2O)c(O)c1 | inactive |
| CCCCCCCC/C=C\CCCCCCCC(=O)O | inactive and 34.7 µM (active) |
| CC(C)(C)c1cccc(C(C)(C)C)c1O | inactive |
